Test results: the supplement of paper PMC7366291
Where a name gives a salt, the structure may show the parent alone. ± gives the standard deviation or the standard deviation of the averaged measurements.

What was measured:
Details in all cases: 25 µM; exposure: 24-48 hpf
[1] = test system: Danio rerio Tg(wt1b:EGFP) embryo, pronephros; assay: glomerular separation, fold change vs DMSO control; higher = glomeruli further apart (abnormal)
Summary of the method: (§1)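 Features are reported as fold changes against the mean of same-day DMSO-treated embryos. Before that, values more than 2 SD away from the feature mean were excluded. The embryos, dechorionated Tg(wt1b:EGFP) zebrafish, had been exposed from 24 to 48 hpf at 28.5°C to 25 μM compound in 0.5% DMSO in HEPES-buffered E3 with 0.003% PTU, and distances and angles came from 16 manually set points on maximum projections of dorsal pronephros images in Fiji.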

[2] = test system: Danio rerio Tg(wt1b:EGFP) embryo, pronephros; assay: glomerular width (mean of left and right), fold change vs DMSO control; higher = wider glomerulus
Summary of the method: as §1

[3] = test system: Danio rerio Tg(wt1b:EGFP) embryo, pronephros; assay: fraction of imaged embryos annotated as normal kidney; higher = less nephrotoxic; extreme values may be limits of the assay
Summary of the method: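 Dechorionated Tg(wt1b:EGFP) zebrafish embryos were incubated with 25 μM compound in 0.5% DMSO, 5 mM HEPES-buffered E3 and 0.003% PTU from 24 to 48 hpf at 28.5°C. Pronephroi were then imaged by widefield fluorescence, and the fraction of embryos per treatment assigned by hand to the normal-kidney category is given.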

[4] = test system: Danio rerio Tg(wt1b:EGFP) embryo, pronephros; assay: pronephric angle neck segment to proximal convoluted tubule (mean of left and right), fold change vs DMSO control; higher = larger pronephric angle
Summary of the method: as §1

Row | Structure (SMILES) | glomerular separation [1] | glomerular width [2] | fraction of imaged embryos annotated as normal kidney [3] | pronephric angle neck segment [4]
1 | COC(=O)CCc1ccc(OCC(O)CNC(C)C)cc1 (stereo not given) [Esmolol hydrochloride] | 0.66 ± 0.2 | 1.15 ± 0.035 | 0.75 | 0.986 ± 0.013
2 | CCCCNc1ccc(C(=O)OCCOCCOCCOCCOCCOCCOCCOCCOCCOC)cc1 [Benzonatate] | 1.12 ± 0.54 | 0.897 ± 0.012 | 0.7 | 1.09 ± 0.039
3 | CC(CN1c2ccccc2Sc2ccccc21)N(C)C (stereo not given) [Promethazine hydrochloride] | 0.666 ± 0.15 | 0.9984 ± 0.0084 | 0.833 | 0.994 ± 0.068
4 | CN(CCCN1c2ccccc2CCc2ccccc21)CC(=O)c1ccc(Cl)cc1 [Lofepramine] | 1.23 ± 0.38 | 0.98 ± 0.035 | 0.917 | 1.09 ± 0.011
5 | CC1CC(OC(=O)c2ccccc2O)CC(C)(C)C1 (stereo not given) [Homosalate] | 0.865 ± 0.19 | 0.8777 ± 0.0016 | 0.667 | 1.15 ± 0.044
6 | CNCCC=C1c2ccccc2C=Cc2ccccc21 [Norcyclobenzaprine] | 1.12 ± 0.86 | 1.01 ± 0.051 | 0.833 | 0.94 ± 0.027
7 | C#C[C@]1(O)CC[C@H]2[C@@H]3CCC4=C(CCC(=O)C4)[C@H]3CC[C@@]21C [Norethynodrel] | 1.17 ± 0.41 | 0.9892 ± 0.0088 | 0.667 | 0.984 ± 0.06
8 | CCCC(CCC)C(=O)O [Valproic acid] | 1.62 ± 0.94 | 0.725 ± 0.057 | 0.0833 | 1.11 ± 0.14
9 | Cc1c(N(C)CS(=O)(=O)O)c(=O)n(-c2ccccc2)n1C [Dipyrone] | 0.952 ± 0.36 | 0.936 ± 0.012 | 0.917 | 0.993 ± 0.021
10 | C[C@@H]1C[C@H]2[C@@H]3C[C@H](F)C4=CC(=O)C=C[C@]4(C)[C@@]3(F)[C@@H](O)C[C@]2(C)[C@@]1(O)C(=O)CO [Flumethasone] | 0.902 ± 0.3 | 1.28 ± 0.012 | 0.417 | 0.977 ± 0.049
11 | CC(C)NCC(O)c1ccc(O)c(O)c1 (single isomer, unassigned; (+)) [(+)-Isoproterenol (+)-bitartrate salt] | 1.57 ± 0.7 | 1.03 ± 0.023 | 0.833 | 1 ± 0.015
12 | O=C1[C@H]2CCCC[C@H]2C(=O)N1CCCCN1CCN(c2nsc3ccccc23)CC1 [Perospirone] | 1.25 ± 0.36 | 0.9761 ± 0.0054 | 1 | 1.05 ± 0.017
13 | C[C@@](Cc1ccc(O)c(O)c1)(NN)C(=O)O [Carbidopa] | 1.24 ± 0.38 | 1.0027 ± 0.00014 | 0.833 | 1.047 ± 0.0029
14 | CC[N+](C)(CC)CCC[n+]1c(-c2ccccc2)c2cc(N)ccc2c2ccc(N)cc21 [Propidium iodide] | 0.946 ± 0.41 | 1.16 ± 0.087 | 0.727 | 0.959 ± 0.036
15 | CC/C(=C(\c1ccccc1)c1ccc(OCCN(C)C)cc1)c1ccccc1 [Tamoxifen citrate] | 0.968 ± 0.33 | 0.977 ± 0.019 | 0.833 | 1.02 ± 0.045
16 | CNC(=O)c1c(I)c(C(=O)NCC(=O)Nc2c(I)c(C(=O)O)c(I)c(C(=O)NCCO)c2I)c(I)c(N(C)C(C)=O)c1I [Ioxaglic acid] | 0.975 ± 0.39 | 1.03 ± 0.037 | 0.818 | 0.982 ± 0.035
17 | CO[C@@]1(NC(=O)C(C(=O)O)c2ccc(O)cc2)C(=O)N2C(C(=O)O)=C(CSc3nnnn3C)CO[C@@H]21 (stereo not given in full) [Moxalactam disodium salt] | 0.871 ± 0.28 | 1.04 ± 0.014 | 0.917 | 0.984 ± 0.067
18 | NCCc1cc[nH]n1 [Betazole hydrochloride] | 1.28 ± 0.54 | 0.9705 ± 0.0028 | 0.917 | 1.05 ± 0.012
19 | CC1(C)O[C@@H]2C[C@H]3[C@@H]4CCC5=CC(=O)C=C[C@]5(C)[C@H]4[C@@H](O)C[C@]3(C)[C@]2(C(=O)CO)O1 [Desonide] | 1.63 ± 0.49 | 1.33 ± 0.024 | 0.167 | 1.04 ± 0.13
20 | CCn1cc(C(=O)O)c(=O)c2ccc(C)nc21 [Nalidixic acid sodium salt] | 1.31 ± 0.59 | 1.11 ± 0.025 | 0.25 | 1.19 ± 0.022
21 | CC(C)OC(=O)C(C)(C)Oc1ccc(C(=O)c2ccc(Cl)cc2)cc1 [Fenofibrate] | 6.84 ± 3.3 | 0.648 ± 0.076 | 0 | 1.801 ± 0.0082
22 | CC(=O)N(CC(C)C(=O)O)c1c(I)cc(I)c(N)c1I (stereo not given) [Iocetamic acid] | 0.546 ± 0.25 | 0.974 ± 0.011 | 0.917 | 0.986 ± 0.024
23 | CC(C)NC[C@@H](O)COc1ccc(CC(N)=O)cc1 [(R)-(+)-Atenolol] | 0.655 ± 0.16 | 0.977 ± 0.036 | 0.917 | 0.977 ± 0.029
24 | NS(=O)(=O)Cc1noc2ccccc12 [Zonisamide] | 0.805 ± 0.15 | 1 ± 0.059 | 0.917 | 1.02 ± 0.017
25 | CN1CCCCC1CCN1c2ccccc2Sc2ccc([S+](C)[O-])cc21 (stereo not given) [Mesoridazine besylate] | 1.4 ± 1 | 0.916 ± 0.033 | 0.833 | 1.02 ± 0.033
26 | Clc1ccc(C(Cn2ccnc2)OCc2csc3c(Cl)cccc23)c(Cl)c1 (stereo not given) [Sertaconazole nitrate] | 3.82 ± 1.8 | 0.727 ± 0.039 | 0 | 1.56 ± 0.052
27 | COc1ccccc1OCC(O)CO (stereo not given) [Guaifenesin] | 1.21 ± 0.52 | 0.929 ± 0.12 | 0.917 | 1.07 ± 0.035
28 | CC1(C)S[C@@H]2[C@H](NC(=O)Cc3ccccc3)C(=O)N2[C@H]1C(=O)O [Benzathine benzylpenicillin] | 0.907 ± 0.35 | 1.06 ± 0.074 | 1 | 0.951 ± 0.019

Row | Structure (SMILES) | glomerular separation [1] | glomerular width [2] | fraction of imaged embryos annotated as normal kidney [3] | pronephric angle neck segment [4]
29 | O=C(Nc1ccc([N+](=O)[O-])cc1Cl)c1cc(Cl)ccc1O [Niclosamide] | 1.53 ± 0.67 | 0.907 ± 0.04 | 0.455 | 1.26 ± 0.093
30 | C=C1C(=O)O[C@H]2[C@H]1CC/C(C)=C/CC[C@@]1(C)O[C@@H]21 [Parthenolide] | 2.81 ± 1.2 | 0.8373 ± 0.0079 | 0.364 | 1.4 ± 0.038
31 | Cc1ncc([N+](=O)[O-])n1CCO [Metronidazole] | 1.1 ± 0.31 | 0.928 ± 0.084 | 0.917 | 0.884 ± 0.061
32 | O=C(O)c1cn(-c2ccc(F)cc2)c2cc(N3CCNCC3)c(F)cc2c1=O [Sarafloxacin] | 1.17 ± 0.4 | 1.08 ± 0.039 | 0.455 | 1.02 ± 0.013
33 | COc1ccc(-c2ccc(=N)n(CCCC(=O)O)n2)cc1 [Gabazine bromide] | 0.985 ± 0.27 | 0.983 ± 0.024 | 0.667 | 1.02 ± 0.026
34 | CCOc1nc2cccc(C(=O)O)c2n1Cc1ccc(-c2ccccc2-c2nnn[nH]2)cc1 [Candesartan] | 0.996 ± 0.37 | 1.03 ± 0.023 | 0.917 | 1.01 ± 0.019
35 | Nc1ccc(S(=O)(=O)Nc2ccc(Cl)nn2)cc1 [Sulfachloropyridazine] | 0.92 ± 0.34 | 0.973 ± 0.029 | 0.75 | 1.017 ± 0.0048
36 | COC(=O)[C@@H]1[C@H]2C[C@H]3c4[nH]c5ccccc5c4CCN3C[C@@H]2CC[C@@H]1O [Yohimbine hydrochloride] | 1.24 ± 0.41 | 1.08 ± 0.069 | 0.727 | 0.985 ± 0.082
37 | O=C1[C@H](CC[C@H](O)c2ccc(F)cc2)[C@@H](c2ccc(O)cc2)N1c1ccc(F)cc1 [Ezetimibe] | 1.28 ± 0.36 | 1.01 ± 0.015 | 0.75 | 0.992 ± 0.059
38 | CCn1cc(C(=O)O)c(=O)c2cc(F)c(N3CCNCC3)cc21 [Norfloxacin] | 0.828 ± 0.22 | 1.05 ± 0.037 | 1 | 0.9433 ± 0.0086
39 | Cc1cc(C(C)(C)C)cc(C)c1CC1=NCCN1 [Xylometazoline hydrochloride] | 1.11 ± 0.42 | 0.948 ± 0.05 | 1 | 1 ± 0.012
40 | CN(C/C=C/c1ccccc1)Cc1cccc2ccccc12 [Naftifine hydrochloride] | 1.03 ± 0.34 | 0.96 ± 0.044 | 0.9 | 0.982 ± 0.078
41 | Cc1c(NC(C)C)c(=O)n(-c2ccccc2)n1C [Isopyrin hydrochloride] | 1.1 ± 0.6 | 1.04 ± 0.016 | 0.917 | 0.974 ± 0.022
42 | CC(COc1ccccc1)NC(C)C(O)c1ccc(O)cc1 (stereo not given) [Isoxsuprine hydrochloride] | 1.07 ± 0.26 | 1.08 ± 0.024 | 1 | 0.928 ± 0.029
43 | Nc1cc(-c2ccncc2)c[nH]c1=O [Amrinone] | 0.609 ± 0.23 | 1.01 ± 0.036 | 0.917 | 0.969 ± 0.014
44 | CCN(CC)C(=O)c1ccc(O)c(OC)c1 [Ethamivan] | 1.08 ± 0.29 | 1.1 ± 0.019 | 0.818 | 1.019 ± 0.0025
45 | C=C1c2cccc(O)c2C(=O)C2=C(O)[C@]3(O)C(=O)C(C(N)=O)=C(O)[C@@H](N(C)C)[C@@H]3[C@@H](O)[C@H]12 [Methacycline hydrochloride] | 0.724 ± 0.4 | 1.11 ± 0.0095 | 0.818 | 0.984 ± 0.018
46 | C=CCc1ccccc1OCC(O)CNC(C)C (stereo not given) [Alprenolol hydrochloride] | 0.823 ± 0.28 | 1 ± 0.074 | 0.833 | 1.07 ± 0.015
47 | COc1cccc2c1C(=O)c1c(O)c3c(c(O)c1C2=O)C[C@@](O)(C(C)=O)C[C@@H]3O[C@H]1C[C@H](N)[C@H](O)[C@H](C)O1 [Daunorubicin hydrochloride] | 0.979 ± 0.36 | 1.03 ± 0.019 | 0.917 | 1.04 ± 0.025
48 | CN1CCN(C(c2ccccc2)c2ccccc2)CC1 [Cyclizine hydrochloride] | 0.835 ± 0.14 | 0.9853 ± 0.0046 | 0.833 | 0.952 ± 0.018
49 | CC(C)(CO)C(O)C(=O)NCCCO (stereo not given) [Panthenol (D)] | 0.954 ± 0.35 | 1.001 ± 0.0062 | 0.75 | 1.008 ± 0.005
50 | CNCCC(Oc1ccccc1OC)c1ccccc1 (stereo not given) [Nisoxetine hydrochloride] | 0.972 ± 0.43 | 0.94 ± 0.013 | 0.833 | 1.06 ± 0.022
51 | Nc1nc2c(ncn2COC(CO)CO)c(=O)[nH]1 [Ganciclovir] | 0.62 ± 0.26 | 1.009 ± 0.0021 | 0.917 | 0.998 ± 0.018
52 | C=C1/C(=C\C=C2/CCC[C@]3(C)[C@@H]([C@H](C)/C=C/[C@@H](O)C4CC4)CC[C@@H]23)C[C@@H](O)C[C@@H]1O [Calcipotriene] | 1.01 ± 0.34 | 1.06 ± 0.012 | 0.75 | 0.89787 ± 0.00058
53 | CN[C@H](CC(C)C)C(=O)N[C@H]1C(=O)N[C@@H](CC(N)=O)C(=O)N[C@H]2C(=O)N[C@H]3C(=O)N[C@H](C(=O)N[C@H](C(=O)O)c4cc(O)cc(O)c4-c4cc3ccc4O)[C@H](O)c3ccc(c(Cl)c3)Oc3cc2cc(c3O[C@@H]2O[C@H](CO)[C@@H](O)[C@H](O)[C@H]2O[C@H]2C[C@](C)(N)[C@H](O)[C@H](C)O2)Oc2ccc(cc2Cl)[C@H]1O [Vancomycin hydrochloride] | 0.943 ± 0.23 | 0.978 ± 0.033 | 0.909 | 1.06 ± 0.077
54 | Cc1c(C)c2c(c(C)c1O)CCC(C)(C(=O)O)O2 (stereo not given) [Trolox] | 0.733 ± 0.23 | 0.963 ± 0.058 | 0.833 | 1 ± 0.014
55 | C[C@H](CCC(=O)O)[C@H]1CC[C@H]2[C@@H]3[C@@H](O)C[C@@H]4C[C@H](O)CC[C@]4(C)[C@H]3CC[C@]12C [Urosiol] | 1.3 ± 0.7 | 0.775 ± 0.074 | 0.583 | 0.965 ± 0.032
